# Test results as given in PubChem BioAssay (NCI).
# This is part of a sample that, as a whole, favours compounds with a hit. Of some 83,000 tested, about 20% had one in any assay.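 For each line, cells grew in 96-well plates with the test compound present at a single concentration for 48 hours.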 A number with no mark means an inactive call. Active and inactive are the calls of the source. Rule for the calls: active = growth percent below 10; inactive = the rest.
# Tests used:
# Assay in all cases: NCI-60 one-dose screen, 48 h (100 = growth as untreated, 0 = no growth, -100 = all killed)
# Settings in all cases: 10 µM unless noted
# NCI-H23 lung = test system: NCI-H23 lung
# NCI-H226 lung = test system: NCI-H226 lung
# NCI-H322M lung = test system: NCI-H322M lung
# HOP-62 NSCLC = test system: HOP-62 NSCLC
# NCI-H460 lung = test system: NCI-H460 lung
# HOP-92 NSCLC = test system: HOP-92 NSCLC
# NCI-H522 lung = test system: NCI-H522 lung
# A549/ATCC NSCLC = test system: A549/ATCC NSCLC
# 786-0 renal = test system: 786-0 renal
# COLO 205 colon = test system: COLO 205 colon
# DU-145 prostate = test system: DU-145 prostate
# K-562 leukemia = test system: K-562 leukemia
# MALME-3M melanoma = test system: MALME-3M melanoma
# MDA-MB-231 breast = test system: MDA-MB-231 breast
# RXF 393 renal = test system: RXF 393 renal
# SF-268 CNS = test system: SF-268 CNS
# SF-295 CNS = test system: SF-295 CNS
# SF-539 CNS = test system: SF-539 CNS
# UACC-257 melanoma = test system: UACC-257 melanoma
# M14 melanoma = test system: M14 melanoma
Structure (SMILES),growth (NCI-H23 lung),growth (NCI-H226 lung),growth (NCI-H322M lung),growth (HOP-62 NSCLC),growth (NCI-H460 lung),growth (HOP-92 NSCLC),growth (NCI-H522 lung),growth (A549/ATCC NSCLC),growth (786-0 renal),growth (COLO 205 colon),growth (DU-145 prostate),growth (K-562 leukemia),growth (MALME-3M melanoma),growth (MDA-MB-231 breast),growth (RXF 393 renal),growth (SF-268 CNS),growth (SF-295 CNS),growth (SF-539 CNS),growth (UACC-257 melanoma),growth (M14 melanoma)
C[Se]C(=O)c1ccccc1OC(C)=O,53.9%,6.57% (active),91.4%,48.9%,37.5%,38.4%,63.8%,59.2%,79.4%,111%,76.9%,74.8%,68.7%,68.3%,11.7%,18.3%,48.6%,50.3%,49.1%,20.8%
CCOC(=O)CCN(C)C1=Nc2ccc(Cl)cc2C(c2ccccc2)=[N+]([O-])C1,101%,104%,98.4%,96.6%,106%,98.6%,70.9%,100%,117%,129%,106%,96.8%,101%,97.9%,105%,99.6%,102%,107%,105%,113%
NC(=S)c1cn(C2OC(CO)C(O)C2O)c2ncnc(N)c12 (stereo not given),-38.8% (active),-12.7% (active),-17% (active),-30% (active),3.97% (active),-4.97% (active),-38.6% (active),4.83% (active),-15.9% (active),-47% (active),-18.8% (active),-42.3% (active),-30.5% (active),-9.11% (active),-55.9% (active),-20.9% (active),-3.13% (active),-53.1% (active),-1.27% (active),-57.9% (active)
O=C1NC(=O)C(=Cc2cn(C(=O)c3ccccc3)c3ccccc23)C(=O)N1,98%,92.3%,95.5%,93.4%,97.6%,71.8%,85.8%,101%,101%,113%,113%,141%,90.5%,88.9%,45%,102%,116%,87.6%,87%,95.3%
CCOC(=O)[C@@H](C)C[C@H](Cc1ccccc1)NC(=O)c1csc([C@@H](C[C@H](C(C)C)N(C)C(=O)[C@@H](NC(=O)[C@H]2C[C@H](O)CCN2C)C(C)C)OC(C)=O)n1,30.7%,-29.5% (active),43.3%,10.7%,5.02% (active),26.3%,-39% (active),13.5%,11.2%,-61.4% (active),0.421% (active),6.81% (active),35.1%,14.5%,42.1%,24.6%,-6.17% (active),-18.5% (active),58.5%,-13% (active)
COc1cc2c(cc1OCc1ccccc1)C(CC(C)C)=[N+](C)CC2,56.4%,81.2%,97.8%,88.2%,92.1%,77.7%,66.3%,61%,95.6%,56.9%,93.6%,67.2%,85%,93%,93.9%,67.5%,68.2%,76.7%,50%,99.1%
O=[N+]([O-])c1cc([N+](=O)[O-])c(Nn2c3ccccc3c3ccccc32)c([N+](=O)[O-])c1,-3.12% (active),-1.91% (active),2.33% (active),-11.8% (active),3.43% (active),-28.1% (active),-25.4% (active),4.97% (active),0.775% (active),-65.2% (active),22.7%,6.42% (active),-16.2% (active),-6.81% (active),-4.31% (active),16.2%,-47.6% (active),8.26% (active),-22.6% (active),1.91% (active)
COC(=O)[C@@H](C)C[C@H](Cc1ccccc1)NC(=O)c1csc([C@@H](C[C@H](C(C)C)N(C)C(=O)[C@@H](NC(=O)[C@H]2CCCCN2C)c2ccc(F)cc2)OC(C)=O)n1,25.6%,29.4%,37.4%,3.87% (active),3.62% (active),4.81% (active),-2.85% (active),13.9%,15.7%,-53.8% (active),6.65% (active),2.45% (active),65.8%,-9.8% (active),74.7%,13.2%,3.25% (active),-17.9% (active),53.2%,-6.9% (active)
O=NN1CCCc2cccc(O)c21,-6.22% (active),76.5%,41.8%,31.9%,4.79% (active),71.6%,-21.7% (active),37.6%,27.2%,94%,10.8%,9.43% (active),38.3%,78.8%,-4.04% (active),27.8%,31%,-32.8% (active),57.4%,22.2%
COC(=O)[C@@H](C)C[C@H](Cc1ccccc1)NC(=O)c1nc([C@@H](C[C@H](C(C)C)N(C)C(=O)[C@@H](NC(=O)[C@H]2CCCCN2C)C(C)C)OC(C)=O)sc1C(C)C,24.6%,52.4%,38.1%,11.8%,5.54% (active),30.6%,-9.43% (active),2.6% (active),-6.11% (active),-61.5% (active),-0.426% (active),7.38% (active),57.5%,2.67% (active),23.7%,22.1%,-1.35% (active),-22.2% (active),50.7%,-26.6% (active)
Fc1cccc(NCOOC2(OOCNc3cccc(F)c3)CCCCC2)c1,81.9%,112%,98.6%,90.6%,104%,87.3%,74.9%,89.6%,85%,118%,98.6%,41.3%,101%,103%,108%,93%,94.3%,91.2%,88.7%,91.6%
CN(C)C(=O)Oc1ccc(Br)cc1,102%,101%,86.1%,93%,104%,107%,95.6%,100%,98.6%,102%,107%,96.5%,98%,105%,107%,110%,91.3%,108%,95%,104%
CCCCCCCC[N+](C)(CCCCCCCC)CCCCCCCC,-97% (active),-86.2% (active),-100% (active),-92.2% (active),-100% (active),-70% (active),-99.9% (active),-100% (active),-95.7% (active),-60.7% (active),-100% (active),86.9%,-91.7% (active),-87% (active),-100% (active),-100% (active),-94.8% (active),-100% (active),-95.2% (active),-94.1% (active)
O=C(CC1(O)C(=O)Nc2ccc(Br)cc21)c1ccc(C(=O)NCC2CCC3(CC2)OOC2(CCCCC2)OO3)cc1 (stereo not given),53.7%,61.3%,80.1%,31%,36.4%,-46.3% (active),6.67% (active),36.7%,-7.61% (active),51.4%,59.1%,-61% (active),-7.48% (active),56.8%,69.5%,47.8%,69.1%,55%,49.4%,61.6%
Brc1ccc2c(c1)c(-c1nc(-c3c[nH]c4ncccc34)cs1)cn2CCN1CCOCC1,71.8%,60.2%,72.1%,60.4%,63.2%,52.2%,76.1%,61.7%,67.5%,64.3%,86.5%,24.3%,88.5%,53.3%,74.6%,65.4%,74.4%,61%,99.7%,63.8%
